{"source": "PubChem BioAssay AID488969", "about": "(Vanderbilt High Throughput Screening Facility, 2010)", "note": "The full ranking holds about 110,000 compounds; the median of “z-score” is about -0.1, and the highest 2% start at about 2. Only a selection was taken, and the highest values are over-represented in it overall. Activity calls are given as the source filed them.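 How the source made its calls: active means z-score in the third read window above 3 or below -3; inactive means the rest.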", "data": [{"molecular_target": "Metabotropic glutamate receptor 8 (Rattus norvegicus) (UniProt P70579)", "sequence (P70579 whole entry, looked up)": "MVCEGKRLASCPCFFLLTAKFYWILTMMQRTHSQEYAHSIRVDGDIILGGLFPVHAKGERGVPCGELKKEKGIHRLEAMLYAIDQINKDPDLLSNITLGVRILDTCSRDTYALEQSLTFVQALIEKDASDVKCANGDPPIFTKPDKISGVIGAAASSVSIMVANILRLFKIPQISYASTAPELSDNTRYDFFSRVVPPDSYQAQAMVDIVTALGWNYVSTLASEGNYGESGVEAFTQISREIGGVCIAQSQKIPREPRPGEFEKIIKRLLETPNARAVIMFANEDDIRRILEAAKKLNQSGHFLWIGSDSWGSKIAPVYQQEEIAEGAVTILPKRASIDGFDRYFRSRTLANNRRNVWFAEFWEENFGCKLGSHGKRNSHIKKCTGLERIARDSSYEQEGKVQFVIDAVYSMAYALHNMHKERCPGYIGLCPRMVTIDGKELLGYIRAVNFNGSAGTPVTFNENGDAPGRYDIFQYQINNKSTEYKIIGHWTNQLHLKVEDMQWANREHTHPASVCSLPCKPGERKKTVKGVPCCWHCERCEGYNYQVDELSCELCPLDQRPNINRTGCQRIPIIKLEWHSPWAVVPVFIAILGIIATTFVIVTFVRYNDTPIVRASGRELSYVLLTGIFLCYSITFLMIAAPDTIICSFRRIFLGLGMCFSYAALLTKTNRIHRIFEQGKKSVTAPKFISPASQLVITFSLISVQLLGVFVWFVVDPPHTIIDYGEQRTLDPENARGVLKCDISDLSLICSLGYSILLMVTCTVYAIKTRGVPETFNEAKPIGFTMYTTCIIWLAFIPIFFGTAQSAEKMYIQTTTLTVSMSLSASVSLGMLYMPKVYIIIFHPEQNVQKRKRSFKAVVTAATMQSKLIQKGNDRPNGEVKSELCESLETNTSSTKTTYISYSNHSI", "assay": "rat mGluR8 modulators via GIRK flux, primary screen, cell-based, thallium flux, HTS (AID 488969)", "settings": "HEK293 rat mGluR8, GIRK (G protein-gated inwardly rectifying potassium channel) thallium flux, FluoZin2; at 10 µM; stronger effect = higher value; submaximal glutamate (EC20) added with thallium", "values": [{"smiles": "Cc1c(C(=O)NN)nc2ccccn12", "z-score": -0.145}, {"smiles": "Cc1noc(/C=C/N(C)C)c1S(=O)(=O)N1CCCC(C(=O)NCCC2=CCCCC2)C1", "note": "(configuration not stated)", "z-score": -0.237}, {"smiles": "Cc1ccsc1-c1n[nH]c(=S)n1C1CCCCC1", "z-score": 0.261}, {"smiles": "C1=C(CCNCC2CC2)CCCC1", "z-score": 0.204}, {"smiles": "CCOc1cc(CNCCSc2nnnn2C)cc(Br)c1OCc1ccc(F)cc1", "z-score": 0.297}, {"smiles": "NC(=O)SCC(=O)Nc1ccc(Cl)cc1", "z-score": "5.18 (active)"}, {"smiles": "CCOC(=O)Cc1csc(NC(=S)NC(=O)c2ccc([N+](=O)[O-])cc2)n1", "z-score": 1.72}, {"smiles": "Cc1ccc(NS(=O)(=O)c2cc([N+](=O)[O-])ccc2NNC(=S)Nc2cccc(Cl)c2)c(C)c1", "z-score": -0.12}, {"smiles": "CCOC(=O)CC(=O)CSc1nc2cc(C)ccc2cc1C", "z-score": 0.9}, {"smiles": "CCOc1ccc(C2NC(=O)c3n[nH]c(C)c32)cc1", "note": "(configuration not stated)", "z-score": 0.931}, {"smiles": "COc1ccc(-c2nnc(NC(=O)c3ccc(S(=O)(=O)N4CCCc5ccccc54)cc3)o2)cc1", "z-score": 2.07}, {"smiles": "CC(C)n1c(=S)[nH]c2ccccc21", "z-score": -0.0644}, {"smiles": "S=c1[nH]c2ccc(Cl)cc2[nH]1", "z-score": 0.488}, {"smiles": "CCCn1c(SCc2nc(-c3cccs3)no2)nnc1-c1ccncc1", "z-score": 0.141}, {"smiles": "CCOC(=O)c1sc(NC(=S)NC(=O)c2ccco2)nc1C", "z-score": "7.57 (active)"}, {"smiles": "CSC(=O)NC12CC3CC(CC(C)(C3)C1)C2", "z-score": "8.08 (active)"}, {"smiles": "O=C(COc1ccc(Br)cc1Br)NC(=S)N1CCCc2ccccc21", "z-score": "4.66 (active)"}, {"smiles": "COc1ccccc1/C=C/C=N/N1CCN(Cc2ccc(Cl)cc2)CC1", "z-score": -0.494}, {"smiles": "Cc1ccc(C(=O)NC(=S)NCC(=O)c2ccccc2)cc1", "z-score": -0.021}, {"smiles": "CCN1CCCC1CNC(=O)C(=O)Nc1ccc(OC)cc1", "note": "(configuration not stated)", "z-score": 0.521}, {"smiles": "COc1cccc(C2C=C(Nc3ccccc3)C(=O)N2c2ccccc2)c1", "note": "(configuration not stated)", "z-score": -0.22}, {"smiles": "CC(C)CNC(=S)NNC(=O)c1csc2c1CCC(C)C2", "note": "(configuration not stated)", "z-score": -1.59}, {"smiles": "C=CCNC(=S)N/N=C/c1cn(-c2ccccc2)nc1-c1ccc(OC)cc1", "z-score": -0.184}, {"smiles": "O=C(Nc1nnc(C2=COCCO2)o1)c1ccc(Cl)cc1", "z-score": 0.709}, {"smiles": "CSC1=N/C(=C\\c2ccc(F)cc2)C(=O)S1", "z-score": -0.817}, {"smiles": "Cc1oc(C(C)(C)C)cc1C(=O)Nc1cccc(C(=O)O)c1", "z-score": -2.4}, {"smiles": "COc1ccc(-n2c(COc3ccc4ccccc4c3)nnc2SCC(=O)NCc2ccco2)cc1", "z-score": 0.832}, {"smiles": "O=S(=O)(Nc1cc(Cl)ccn1)c1ccc(Cl)cc1", "z-score": 0.404}, {"smiles": "CN1CCN(S(=O)(=O)c2cccc(S(=O)(=O)c3cccc(S(=O)(=O)N4CCN(C)CC4)c3)c2)CC1", "z-score": "14 (active)"}, {"smiles": "O=C(NNC(=O)c1ccccc1Br)c1ccc(Cl)cc1", "z-score": 0.075}, {"smiles": "O=C(O)C1CCCCC1C(=O)Nc1ccccc1Cl", "note": "(configuration not stated)", "z-score": -0.189}, {"smiles": "Cc1ccccc1NC(=O)CNc1ccc(Cl)c(C(F)(F)F)c1", "z-score": -0.365}, {"smiles": "O=C(NCc1ccco1)c1cc(-c2cccc(Cl)c2)on1", "z-score": 0.0775}, {"smiles": "CC(=O)Nc1nc(-c2ccccc2)c(-c2ccccc2)o1", "z-score": -0.185}, {"smiles": "O=C(O)/C=C/C(=O)Nc1ccccc1C(=O)Nc1ccccc1", "z-score": 0.317}, {"smiles": "Cc1ccccc1CCN(C(=O)Cn1nnc2ccccc21)C(C(=O)NC(C)(C)C)c1ccsc1", "note": "(configuration not stated)", "z-score": 0.0716}, {"smiles": "Brc1ccc(-c2nc(-c3cccnc3)no2)o1", "z-score": -0.481}, {"smiles": "Cc1onc(-c2ccccc2Cl)c1C(=O)NCc1ccccc1", "z-score": 0.341}, {"smiles": "O=C(C/C(=N\\NC(=O)c1ccccc1Br)C(F)(F)F)c1cccs1", "z-score": 0.65}, {"smiles": "CCCCn1c(=N)n(CC(O)COc2cccc(C)c2)c2ccccc21", "note": "(configuration not stated)", "z-score": "4.52 (active)"}, {"smiles": "COc1ccc(CNc2nc(-c3cccnc3)nn2C(=O)c2ccco2)cc1", "z-score": "9.48 (active)"}, {"smiles": "O=C(Nc1ccccc1)c1ccc(OC(=O)c2cc3ccccc3o2)cc1", "z-score": -0.284}, {"smiles": "Cc1ccc(/C=C2/CCc3c([nH]c4ccccc34)C2=O)cc1", "z-score": 0.107}, {"smiles": "O=C(Nc1ccc(Cl)cc1)C1CCC(=O)N1Cc1ccccc1Cl", "note": "(configuration not stated)", "z-score": 0.406}, {"smiles": "O=C(CC1NC2CCCCC2NC1=O)Nc1cccc(C(F)(F)F)c1", "note": "(configuration not stated)", "z-score": 0.497}, {"smiles": "Cc1cccc(CC2CC(=O)N(c3ncccn3)C2=O)c1", "note": "(configuration not stated)", "z-score": -0.533}, {"smiles": "Cc1ccc(/C=N/NC(=S)NC(C)C)o1", "z-score": -0.11}, {"smiles": "CCn1c(N)c(C(=O)NCc2ccco2)sc1=S", "z-score": "4.44 (active)"}, {"smiles": "COC(=O)c1ccc(/C=N/NC(=O)CC(=O)NC(C)C)cc1", "z-score": -0.108}, {"smiles": "COc1ccc(NC(=O)C(=O)NCCC2=CCCCC2)c(OC)c1", "z-score": -0.33}, {"smiles": "CC(=O)Nc1nnc(-c2ccc3c(c2)CCCC3)o1", "z-score": 0.0154}, {"smiles": "COC(=O)c1c(NC(=O)COC(=O)c2ccc(C)s2)sc2c1CCCCC2", "z-score": 0.122}, {"smiles": "CCCCn1c(N)c(C(=S)NC(=O)CC(C)(C)C)c(=O)n(C)c1=O", "z-score": "9.54 (active)"}, {"smiles": "O=c1[nH]cnc2scc(-c3ccc(F)cc3)c12", "z-score": -0.0775}, {"smiles": "COc1ccc(/C=C2\\SC(=O)NC2=S)cc1OC", "z-score": 2.05}, {"smiles": "O=c1[nH]cnc2cc(Cl)ccc12", "z-score": -0.0535}, {"smiles": "COc1ccc(/C=N/c2oc(-c3ccccc3)cc2C#N)cc1OC", "z-score": 0.0441}]}]}
